Screens (PubChem BioAssay)
IL-1B inflam inh = qHTS for Inhibitors of Inflammasome Signaling: IL-1-beta AlphaLISA Primary Screen; THP-1 LPS/ATP IL-1B secretion, AlphaLISA, 16 h; hits give low values; activity change, % at 57.5 µM; actives 4.7% (n = 360,000); in the data active = activity change below about -50%; inconclusive = mostly about -30% to -49%; also: % is scaled to controls: 0 for no effect and ±100 for the full control effect
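THP-1 cells pretreated 1 hr with compounds (up to 57.5 uM final), then stimulated with LPS (250 ng/mL final) plus ATP (1.25 mM final); secreted IL-1B measured by AlphaLISA after 16 hr, decreased signal indicating inhibition.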
HepG2 tox = qHTS for Inhibitors of TGF-b: Cytotox Counterscreen; HepG2 CAGA-GFP viability, ATP luminescence, 18 h; Potency, µM (titrated, usually from 46.1 µM), inactives show top-dose activity change, negative = cytotoxicity, actives largely listed as cytotoxic; AID 588856, 2011; actives 0.76% (n = 410,000); also: potency is read from the fitted curve at half-maximal effect
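CellTiter-Glo luminescence gave cytotoxicity after 18 hours at 37 degrees C. The cells were HepG2 CAGA-GFP in 1% FBS DMEM, stimulated with 500 pg/mL TGF-beta after compound addition. %Activity was normalised to no-cell wells (complete cell-killing) and DMSO (no toxicity), and curves were fitted and classified.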
DT40 TDP1 no CPT = qHTS for Inhibitors of human tyrosyl-DNA phosphodiesterase 1 (TDP1): qHTS in cells in absence of CPT | DT40 Tdp1-/- hTDP1 cells, no CPT, ATP luminescence, 48 h | Potency, µM (doses to about 46.2 µM), inactives show top-dose activity change, negative = growth inhibition, actives largely listed as inhibitors | actives 15% (n = 420,000) | AID 686978, 2013; also: potency is read from the fitted curve at half-maximal effect; % is scaled to controls: 0 for no effect and ±100 for the full control effect; nearly all actives have a fitted effect of over 55% in size
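Stably hTDP1-transfected Tdp1-null chicken DT40 cells were treated with library compounds minus camptothecin and grown for at least 48 hr at 37 °C, after which cellular ATP was quantified by luminescence.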
TDP1 inh = qHTS Assay for Inhibitors of Tyrosyl-DNA Phosphodiesterase (TDP1); Tyrosyl-DNA phosphodiesterase 1 (Homo sapiens), Q9NUW8; AID 485290, 2010; actives 0.28% (n = 350,000); recombinant TDP1, AlphaScreen DNA substrate cleavage; Potency, µM (top dose mostly 130 µM), inactives show top-dose activity change, negative = inhibition, hits mostly inhibitors; also: potency is read from the fitted curve at half-maximal effect; % is scaled to controls: 0 for no effect and ±100 for the full control effect; nearly all actives have a fitted effect of over 40% in size
Target sequence (Q9NUW8 whole entry, looked up): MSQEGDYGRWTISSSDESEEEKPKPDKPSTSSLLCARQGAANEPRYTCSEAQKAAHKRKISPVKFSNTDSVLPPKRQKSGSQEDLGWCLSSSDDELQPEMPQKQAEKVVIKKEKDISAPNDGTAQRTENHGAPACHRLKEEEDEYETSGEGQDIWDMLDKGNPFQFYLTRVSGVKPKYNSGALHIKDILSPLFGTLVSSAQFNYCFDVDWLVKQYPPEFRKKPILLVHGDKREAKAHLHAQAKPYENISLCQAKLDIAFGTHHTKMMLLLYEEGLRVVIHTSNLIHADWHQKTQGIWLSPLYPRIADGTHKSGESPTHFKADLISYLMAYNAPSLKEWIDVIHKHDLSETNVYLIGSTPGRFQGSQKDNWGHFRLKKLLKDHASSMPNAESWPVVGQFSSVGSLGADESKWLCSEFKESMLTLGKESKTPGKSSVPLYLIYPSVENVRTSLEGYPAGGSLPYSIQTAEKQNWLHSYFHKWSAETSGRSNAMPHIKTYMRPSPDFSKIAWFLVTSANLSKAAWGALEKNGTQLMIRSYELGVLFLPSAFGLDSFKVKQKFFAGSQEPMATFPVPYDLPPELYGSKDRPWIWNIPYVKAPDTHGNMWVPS
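Compounds were preincubated with Tdp1 (1 nM final) for 15 min at room temperature before substrate (15 nM final) started a 5 min reaction; beads (10 ug/ml final) were then added for 10 min before AlphaScreen detection.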
DT40 TDP1 CPT = qHTS for Inhibitors of human tyrosyl-DNA phosphodiesterase 1 (TDP1): qHTS in cells in presence of CPT | Potency, µM (series often up to 46.2 µM), inactives show at the top dose activity change, negative = growth inhibition, hits mostly inhibitors | chicken DT40 Tdp1-/-;hTDP1 cells + 20 nM CPT, ATP luminescence, 48 h | actives 12% (n = 420,000); also: potency is read from the fitted curve at half-maximal effect; % is scaled to controls: 0 for no effect and ±100 for the full control effect; nearly all actives have a fitted effect of over 55% in size
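Chicken DT40 Tdp1-/- cells stably complemented with human TDP1 were seeded at 400 cells/well in medium containing 20 nM camptothecin, exposed to pin-transferred compounds, and grown at 37 °C for at least 48 hr. Viability was read as ATP luminescence.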
TGFb SMAD3 inh = qHTS for Inhibitors of TGF-b; HepG2 CAGA-GFP TGF-b/SMAD3 reporter, GFP fluorescence, 18 h; TGF-beta stimulated, 500 pg/mL final; Potency, µM (highest dose often 46.1 µM), inactives show top-dose activity, negative = inhibition, most hits filed as inhibitors; actives 1.2% (n = 410,000); also: potency is read from the fitted curve at half-maximal effect; % is scaled to controls: 0 for no effect and ±100 for the full control effect; nearly all actives have a fitted effect of over 65% in size
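HEPG2 CAGA-GFP reporter cells (1000/well, DMEM with 1% FBS) received compounds, then recombinant TGF-beta at 500 pg/mL final for 18 hours at 37 degrees C. Per-cell GFP summed per well was normalised to unstimulated and stimulated DMSO controls before curve fitting.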
Active calls of the source: *; ? = inconclusive; . = no result shown; [ ] = another dose, or the depositor's remark. Most compounds without a hit are left out; they make up all but 18% or so of the library. Unless noted, calls follow the shape of the dose curve; as a rule, active = well fitted curve in the direction sought with a large enough effect; inconclusive = small, poorly fitted or top-dose-only effect, or another doubt; inactive = no such curve, though single readings can be large; an effect the other way counts as inactive or inconclusive.

SMILES	IL-1B inflam inh	HepG2 tox	DT40 TDP1 no CPT	TDP1 inh	DT40 TDP1 CPT	TGFb SMAD3 inh
COc1ccccc1C(OC(=O)c1cccs1)C(=O)NCC1CCCO1 (configuration not stated)	6	-17%	-16%	2%	-8%	1%
COc1cccc(CN2CCN(C(=O)c3cc(-c4ccccn4)nc4ccc(Cl)cc34)CC2)c1	54	-20%	18µM*	5%	?	-2%
O=C1/C(=C/c2ccc(C(=O)O)cc2)CCC/C1=C\c1ccc(C(=O)O)cc1	-4	6%	-14%	0%	-3%	-5%
CCOC(=O)C(Cc1ccc(NC(=O)/C(=C\c2ccccc2)NC(=O)c2ccccc2)cc1)N1C(=O)c2ccccc2C1=O (configuration not stated)	24	-1%	8.2µM*	-1%	10µM*	-13%
O=C(NCc1ccco1)c1ccc2sc([C@@H]3O[C@H](CO)[C@@H](O)[C@H]3O)nc2c1	18	10%	-13%	.	-29%	21%
CC(c1ccccc1)C(OC(=O)c1cccc([N+](=O)[O-])c1C(=O)O)c1ccccc1 (configuration not stated)	-4	4%	-4%	.	6%	-2%
CC(O)CNc1nc2c(c(=O)n(Cc3ccc(Cl)c(Cl)c3)c(=O)n2C)n1C (configuration not stated)	?	-19%	?	8%	?	4%
Cn1nc([N+](=O)[O-])c(C(C#N)c2nc3ccccc3n2C)c(Cl)c1=O (configuration not stated)	-8	-3%	23µM*	5%	?	-29%
O=C(Nc1ccc(F)c(Cl)c1)c1ccc2c(Cl)c3c(nc2c1)CCCC3	.	-1%	-15%	6%	-10%	-14%
COc1ccc(-c2ncc(CN3CCC(CO)(Cc4cccc(OC)c4)CC3)cn2)cc1	3	-23%	?	5%	?	-18%
O=S(=O)(c1ccccc1)N1CCC2(CC1)OCCN2S(=O)(=O)c1cccs1	13	-9%	21µM*	2%	?	-15%
Cc1cccc(NC(=O)c2nc[nH]c2C(=O)NCCCCNC(=O)c2[nH]cnc2C(=O)Nc2cccc(C)c2)c1	27	1%	21µM*	1%	15µM*	5%
Cc1ccccc1OCCCCn1c(C2CC(=O)N(c3ccccc3Cl)C2)nc2ccccc21 (configuration not stated)	.	-45%	-18%	8%	?	0%
CC(C)(C)c1ccc(Cn2nnc3c(=O)[nH]c(C4CCN(C(=O)Cc5cccs5)CC4)nc32)cc1	-29	-56%	21µM*	11%	?	?
C/C(=N\NC(=O)c1cc2ccccc2cc1O)c1ccccn1	70	3%	1.3µM*	-4%	1.2µM*	1%
Cc1cccc(NC(=O)CSc2nnc(CSc3nc(C)cc(C)n3)n2Cc2ccco2)c1	0	-32%	?	0%	-15%	-10%
O=C(CSc1nnnn1-c1ccc2c(c1)OCO2)NCc1cccs1	-14	16%	-24%	4%	-20%	10%
CCCn1nnnc1NCc1ccccc1C	25	10%	2%	2%	9%	10%
Cn1cnc2c(ncn2[C@@H]2O[C@H](CO)[C@@H](O)[C@H]2O)c1=N	.	.	1%	7%	1%	.
CC(C)Cc1ccc(C(C)CC2=CCC(CN(C)C)C2=O)cc1 (configuration not stated)	0	7.9µM*	4.6µM*	.	4.6µM*	?
Cc1ccc(S(=O)(=O)N(CCc2ccccc2)CC(=O)Nc2ccc(Br)cc2)cc1	.	-21%	16µM*	0%[12.3 µM]	?	?
CC(C)c1ccc(N(C(=O)CNC(=O)c2ccco2)C(C(=O)NC2CCCC2)c2cccnc2)cc1 (configuration not stated)	-70*	-3%	0%	6%	-5%	-4%
COc1cc(/C=C/CN2CCOc3ccc(C(O)c4cccnc4)cc3C2)ccc1O (configuration not stated)	.	.	?	.	16%[9.04 µM]	.
CCC(C)Sc1ccc([C@@H]2[C@H]3C(=O)N(CC)C(=O)[C@H]3[C@]3(C(=O)OC)CCCCN23)cc1 (some centres not stated)	-10	-20%	16µM*	0%	?	?
CCn1c2cc(C)sc2c2cnn(Cc3ccccc3F)c(=O)c21	.	.	.	-8%	.	.
SMILES	IL-1B inflam inh	HepG2 tox	DT40 TDP1 no CPT	TDP1 inh	DT40 TDP1 CPT	TGFb SMAD3 inh
COc1ccc(CNc2ccc3c(c2)ncn3-c2ccccc2OC)cc1	-91*	-27%	?	12%	?	-22%
CCCCn1c(N)c(N(CCOC)C(=O)c2c(C)noc2C)c(=O)[nH]c1=O	16	1%	12%	-3%	2%	2%
CCOc1ccc(/C=N/Nc2cc(N3CCOCC3)ncn2)c(O)c1	99	-2%	5.8µM*	.	5.8µM*	2%
CCOC(=O)c1ccccc1NC(=O)CN(c1ccccc1C)S(C)(=O)=O	13	-11%	16µM*	-1%	?	-24%
O=C(NCCc1ccccc1)c1cnc(Cl)c(Cl)c1	-87*	-49%	?	.	10%	-25%
CC1CCCC(NC(=S)NC(=O)c2ccco2)C1C (configuration not stated)	15	-28%	?	1%	15µM*	-18%
FC(F)(F)c1cccc(-c2noc(CN3CCOCC3)n2)c1	12	9%	-16%	-1%	-13%	10%
